# In PubChem BioAssay (EPA / NIEHS):
# Several values for one entry are separate records, joined by “and”; a condition that tells them apart may be missing. Equal entries are not always repeated. Records with an inconclusive call do not appear. A structure can be active in one record and inactive in another. Activity calls are given as the source filed them. Rule for the calls, unless noted: active = hit-call score of the fitted dose curve at least 0.9, where 1 is the maximum; inactive = score below 0.9.
# Assays:
# [1] = ATG_NFI_CIS: Attagene CIS-FACTORIAL HepG2 Assay for human Nuclear Factor I (NFI) (AID 2282989); details: HepG2 cis-regulatory reporter, NFI response element transcription; actives raise or lower the signal
# In short: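 Read-out: reporter mRNA via RT-PCR plus capillary electrophoresis with fluorescence detection. Transiently transfected HepG2 (endogenous TF activity on cis promoters), 24 h compound exposure; gain or loss of signal fitted against DMSO.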
# [2] = target: Myc proto-oncogene protein (Homo sapiens) (UniProt P01106); assay: ATG_Myc_CIS: Attagene CIS-FACTORIAL HepG2 Assay for human Myelocytomatosis (Myc) Proto-Oncogene Transcription Factor (AID 2282990); details: HepG2, Attagene cis-reporter transcription factor activity; actives raise or lower the signal
# Chain of Myc proto-oncogene protein (Homo sapiens) (P01106 whole entry, looked up): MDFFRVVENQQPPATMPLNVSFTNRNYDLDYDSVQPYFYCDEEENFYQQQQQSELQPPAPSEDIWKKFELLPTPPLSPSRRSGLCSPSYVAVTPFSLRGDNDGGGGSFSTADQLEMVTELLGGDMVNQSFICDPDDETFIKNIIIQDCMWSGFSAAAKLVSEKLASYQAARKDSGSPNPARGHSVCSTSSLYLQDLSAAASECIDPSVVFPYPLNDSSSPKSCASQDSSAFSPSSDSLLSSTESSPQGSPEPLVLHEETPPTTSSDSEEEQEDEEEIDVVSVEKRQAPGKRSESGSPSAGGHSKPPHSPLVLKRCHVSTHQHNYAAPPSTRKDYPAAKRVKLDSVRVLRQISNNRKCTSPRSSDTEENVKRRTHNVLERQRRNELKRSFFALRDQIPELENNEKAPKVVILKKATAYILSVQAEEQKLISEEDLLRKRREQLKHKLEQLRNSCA
# In short: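 Multiplexed cis-reporter transcription in HepG2 cells after 24 h chemical treatment. Reporter mRNA measured by RT-PCR and capillary electrophoresis fluorescence; activity fitted bidirectionally against DMSO control.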
# [3] = ATG_NF_kB_CIS: Attagene CIS-FACTORIAL HepG2 Assay for human Nuclear Factor Kappa B (NF-kB) (AID 2282991); details: HepG2 Attagene cis-factorial NF-kB reporter mRNA; actives raise or lower the signal
# In short: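 Multiplexed cis-reporter assay in transiently transfected HepG2. 24 h treatment; RNA isolated, RT-PCR, labelled fragments resolved by CE. DMSO baseline.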
# [4] = ATG_NRF2_ARE_CIS: Attagene CIS-FACTORIAL HepG2 Assay for human Nuclear Factor Erythroid 2 Related Factor 2 (NFR2) response to Antioxidant Response Elements (ARE) (AID 2282992); details: HepG2 Attagene ARE/NRF2 reporter, transcription factor activity; actives raise or lower the signal
# In short: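 Endogenous transcription factor activity read out as reporter transcript levels (RT-PCR plus capillary electrophoresis, fluorescence) in transiently transfected HepG2 cells. Measured at 24 h after dosing; gain or loss of signal fitted versus DMSO.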
# [5] = ATG_Oct_MLP_CIS: Attagene CIS-FACTORIAL HepG2 Assay for human Octamer-Binding Transcription Factor (Oct) (AID 2282993); details: HepG2 Attagene cis-factorial Oct reporter, mRNA; actives raise or lower the signal
# In short: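 Read-out: reporter mRNA via RT-PCR plus capillary electrophoresis of 6-FAM-labelled fragments. Transiently transfected HepG2, 24 h exposure, endogenous TF activity on cis elements. Gain or loss of signal fitted relative to DMSO.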
# [6] = target: Cellular tumor antigen p53 (Homo sapiens) (UniProt P04637); assay: ATG_p53_CIS: Attagene CIS-FACTORIAL HepG2 Assay for human p53 Transcription Factor (AID 2282994); details: HepG2 p53 cis-element reporter, Attagene mRNA; actives raise or lower the signal
# Chain of Cellular tumor antigen p53 (Homo sapiens) (P04637 whole entry, looked up): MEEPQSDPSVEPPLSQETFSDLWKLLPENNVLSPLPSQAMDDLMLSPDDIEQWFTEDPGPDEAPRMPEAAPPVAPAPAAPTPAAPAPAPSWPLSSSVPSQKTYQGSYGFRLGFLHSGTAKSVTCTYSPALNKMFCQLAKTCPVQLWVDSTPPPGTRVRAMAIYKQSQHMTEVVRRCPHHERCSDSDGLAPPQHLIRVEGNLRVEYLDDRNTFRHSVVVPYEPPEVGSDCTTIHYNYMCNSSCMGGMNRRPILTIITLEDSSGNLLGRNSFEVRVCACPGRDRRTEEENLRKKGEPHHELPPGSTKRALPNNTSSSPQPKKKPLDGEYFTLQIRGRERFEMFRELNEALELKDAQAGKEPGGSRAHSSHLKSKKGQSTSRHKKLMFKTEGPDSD
# In short: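 Endogenous p53 activity read in transiently transfected HepG2 from a cis-element-driven reporter transcript after 24 h exposure. RNA reverse-transcribed, PCR-amplified, fluorescently labelled and sized by capillary electrophoresis; gain or loss fitted against DMSO baseline.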
# [7] = BSK_3C_TissueFactor: BioMAP Diversity Plus: 3C Assay for Tissue Factor Biomarker Activity (AID 2282997); details: BioMAP 3C HUVEC, tissue factor biomarker readout; actives raise or lower the signal
# In short: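 Tissue Factor measured by ELISA, 24 h after treatment of primary HUVEC in the BioMAP 3C setting.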
# [8] = BSK_3C_uPAR: BioMAP Diversity Plus: 3C Assay for Urokinase-type plasminogen activator receptor (uPAR) Biomarker Activity (AID 2282998); details: BioMAP 3C HUVEC, uPAR biomarker ELISA; actives raise or lower the signal
# In short: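 HUVEC primary cells; 24 h post-dose; uPAR by ELISA; gain or loss of signal fitted bidirectionally vs DMSO baseline.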
# [9] = BSK_3C_VCAM1: BioMAP Diversity Plus: 3C Assay for Vascular cell adhesion molecule 1 (VCAM1) Biomarker Activity (AID 2282999); details: BioMAP 3C HUVEC, VCAM1 ELISA, cytokine-stimulated; actives raise or lower the signal
# In short: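 Vascular primary endothelium (human umbilical vein) was exposed to chemicals and assayed 24 h later. VCAM-1 levels came from ELISA, with DMSO serving as baseline for bidirectional fitting.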
# [10] = BSK_4H_Eotaxin3: BioMAP Diversity Plus: 4H Assay for Eotaxin 3 Biomarker Activity (AID 2283000); details: primary human endothelial cells (HUVEC); actives raise or lower the signal;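 for outcome: CCL26 protein level quantified by ELISA in parallel with SRB cytotoxicity check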
# In short: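 Eotaxin-3 (CCL26) levels were measured by ELISA in HUVEC primary cultures 24 h post-dosing. Gain or loss of signal was fitted in both directions, with DMSO serving as baseline and negative control.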
# [11] = target: human Peroxisome Proliferator-activated Receptor delta (PPARd), PPARD (gene 5467) (UniProt Q03181); assay: ATG_PPARd_TRANS: Attagene TRANS-FACTORIAL HepG2 Assay for human Peroxisome Proliferator-activated Receptor delta (PPARd) (AID 2283002; active = hit-call score of the fitted dose curve at least 0.9, where 1 is the maximum)
# Chain of human Peroxisome Proliferator-activated Receptor delta (PPARd), PPARD (gene 5467) (Q03181 whole entry, looked up, the tested form may be a part): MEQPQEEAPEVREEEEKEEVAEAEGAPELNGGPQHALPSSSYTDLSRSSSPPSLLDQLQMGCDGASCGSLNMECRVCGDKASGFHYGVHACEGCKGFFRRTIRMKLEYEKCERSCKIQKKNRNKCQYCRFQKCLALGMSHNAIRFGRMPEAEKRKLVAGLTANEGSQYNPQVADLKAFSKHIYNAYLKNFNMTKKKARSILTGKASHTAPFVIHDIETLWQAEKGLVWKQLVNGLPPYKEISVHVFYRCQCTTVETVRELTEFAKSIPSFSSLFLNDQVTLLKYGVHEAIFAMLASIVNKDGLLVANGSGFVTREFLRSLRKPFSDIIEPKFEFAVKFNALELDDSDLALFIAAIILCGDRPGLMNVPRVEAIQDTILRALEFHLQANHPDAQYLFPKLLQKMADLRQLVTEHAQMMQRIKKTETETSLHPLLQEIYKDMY
# In short: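 Multiplexed trans-activation format: HepG2 liver cells expressing exogenous NR-Gal4 chimeras and GAL4-UAS reporters were exposed for 24 h. Reporter mRNA was detected by RT-PCR with capillary electrophoresis fluorescence; activity fitted as gain of signal relative to DMSO.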
# [12] = read-out: Intercellular Adhesion Molecule 1 (ICAM1), ICAM1 (gene 3383); assay: BSK_3C_ICAM1: BioMAP Diversity Plus: 3C Assay for Intercellular Adhesion Molecule 1 (ICAM1) Biomarker Activity (AID 2283003); details: primary human endothelial cells (HUVEC); actives raise or lower the signal
# In short: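 ELISA read-out of ICAM-1; HUVEC (primary human), 3C system, 24 h post-dosing; bidirectional fit vs DMSO baseline.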
# [13] = BSK_3C_Proliferation: Cell Proliferation Assessment in the BioMAP Diversity Plus: 3C Assay (AID 2283006); details: primary human endothelial cells (HUVEC);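 for AC50: potency may reflect either rise or fall in cell number versus DMSO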
# In short: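 HUVEC, sub-confluent; 48 h chemical exposure; 10% TCA fix, 0.1% SRB stain, A560 total protein. Gain or loss of signal fitted both directions vs DMSO control.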
# [14] = target: Peroxisome proliferator-activated receptor gamma (Homo sapiens) (UniProt P37231); assay: ATG_PPARg_TRANS: Attagene TRANS-FACTORIAL HepG2 Assay for human Peroxisome Proliferator-activated Receptor-gamma (PPARg) (AID 2283007; active = hit-call score of the fitted dose curve at least 0.9, where 1 is the maximum)
# Chain of Peroxisome proliferator-activated receptor gamma (Homo sapiens) (P37231 whole entry, looked up): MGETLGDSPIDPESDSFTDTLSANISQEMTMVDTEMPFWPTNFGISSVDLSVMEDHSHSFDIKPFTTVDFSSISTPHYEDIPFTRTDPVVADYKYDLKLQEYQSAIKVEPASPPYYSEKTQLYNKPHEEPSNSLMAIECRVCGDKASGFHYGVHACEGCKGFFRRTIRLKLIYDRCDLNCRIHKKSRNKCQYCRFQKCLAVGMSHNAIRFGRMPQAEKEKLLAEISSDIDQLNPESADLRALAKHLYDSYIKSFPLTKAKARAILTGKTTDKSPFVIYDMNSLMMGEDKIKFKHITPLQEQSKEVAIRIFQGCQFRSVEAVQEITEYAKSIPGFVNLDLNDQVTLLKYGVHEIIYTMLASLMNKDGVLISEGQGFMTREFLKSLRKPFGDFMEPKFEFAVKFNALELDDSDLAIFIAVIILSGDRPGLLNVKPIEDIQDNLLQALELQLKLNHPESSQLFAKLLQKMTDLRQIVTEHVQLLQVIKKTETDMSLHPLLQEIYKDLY
# In short: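 Human hepatoma HepG2, transient MRTU transfection, 24 h treatment. mRNA reporter signal by RT-PCR plus capillary electrophoresis, fluorescence detection; fitted for increase over DMSO negative control.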
# [15] = target: human Retinoic Acid Receptor gamma (RARg), RARG (gene 5916) (UniProt P13631); assay: ATG_RARg_TRANS: Attagene TRANS-FACTORIAL HepG2 Assay for human Retinoic Acid Receptor gamma (RARg) (AID 2283009; active = hit-call score of the fitted dose curve at least 0.9, where 1 is the maximum)
# Chain of human Retinoic Acid Receptor gamma (RARg), RARG (gene 5916) (P13631 whole entry, looked up, the tested form may be a part): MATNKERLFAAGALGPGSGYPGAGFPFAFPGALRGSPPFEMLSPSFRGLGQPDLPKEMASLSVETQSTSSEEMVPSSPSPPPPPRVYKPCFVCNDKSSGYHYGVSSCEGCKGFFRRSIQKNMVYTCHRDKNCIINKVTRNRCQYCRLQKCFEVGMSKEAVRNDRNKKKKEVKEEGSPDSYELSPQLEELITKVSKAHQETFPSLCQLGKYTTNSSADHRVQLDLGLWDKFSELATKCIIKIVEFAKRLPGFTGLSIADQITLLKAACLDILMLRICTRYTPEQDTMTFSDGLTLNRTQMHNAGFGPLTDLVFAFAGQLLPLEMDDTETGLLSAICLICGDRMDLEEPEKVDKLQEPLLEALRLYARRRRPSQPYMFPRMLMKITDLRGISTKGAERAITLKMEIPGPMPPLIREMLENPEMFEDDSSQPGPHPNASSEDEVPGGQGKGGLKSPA
# In short: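 Readout: reporter transcript levels via RT-PCR, 6-FAM primer-extension labelling, HpaI digestion and capillary electrophoresis. Cells: HepG2 carrying transfected RARg-GAL4 chimera plus UAS reporter set. Dosing 24 h; DMSO negative control.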
# [16] = target: human Retinoic Acid Receptor beta (RARb), RARB (gene 5915) (UniProt P10826); assay: ATG_RARb_TRANS: Attagene TRANS-FACTORIAL HepG2 Assay for human Retinoic Acid Receptor beta (AID 2283004; active = hit-call score of the fitted dose curve at least 0.9, where 1 is the maximum)
# Chain of human Retinoic Acid Receptor beta (RARb), RARB (gene 5915) (P10826 whole entry, looked up, the tested form may be a part): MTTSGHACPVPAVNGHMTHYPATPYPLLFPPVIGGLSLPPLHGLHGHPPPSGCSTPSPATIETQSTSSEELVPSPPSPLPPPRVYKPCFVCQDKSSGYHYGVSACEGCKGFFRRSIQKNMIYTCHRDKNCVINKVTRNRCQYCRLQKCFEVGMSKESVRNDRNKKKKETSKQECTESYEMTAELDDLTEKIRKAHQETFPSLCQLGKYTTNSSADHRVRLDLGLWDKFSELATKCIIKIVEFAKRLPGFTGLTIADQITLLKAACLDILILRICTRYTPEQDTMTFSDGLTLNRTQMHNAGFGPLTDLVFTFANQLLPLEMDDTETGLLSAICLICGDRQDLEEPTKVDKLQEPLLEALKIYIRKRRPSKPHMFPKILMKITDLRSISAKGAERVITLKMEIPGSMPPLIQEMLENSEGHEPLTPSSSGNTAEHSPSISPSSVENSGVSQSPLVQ
# In short: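 HepG2 cells were transiently transfected with GAL4-UAS reporter units that report activity of exogenous chimeric NR-Gal4 proteins, then exposed to compound for 24 h. Reporter mRNA was quantified by RT-PCR with capillary electrophoresis fluorescence, as gain of signal over DMSO.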
# [17] = target: Nuclear receptor subfamily 1 group I member 2 (Homo sapiens) (UniProt O75469); assay: ATG_PXR_TRANS: Attagene TRANS-FACTORIAL HepG2 Assay for human Pregnane X Receptor (PXR) (AID 2283008; active = hit-call score of the fitted dose curve at least 0.9, where 1 is the maximum)
# Chain of Nuclear receptor subfamily 1 group I member 2 (Homo sapiens) (O75469 whole entry, looked up, the tested form may be a part): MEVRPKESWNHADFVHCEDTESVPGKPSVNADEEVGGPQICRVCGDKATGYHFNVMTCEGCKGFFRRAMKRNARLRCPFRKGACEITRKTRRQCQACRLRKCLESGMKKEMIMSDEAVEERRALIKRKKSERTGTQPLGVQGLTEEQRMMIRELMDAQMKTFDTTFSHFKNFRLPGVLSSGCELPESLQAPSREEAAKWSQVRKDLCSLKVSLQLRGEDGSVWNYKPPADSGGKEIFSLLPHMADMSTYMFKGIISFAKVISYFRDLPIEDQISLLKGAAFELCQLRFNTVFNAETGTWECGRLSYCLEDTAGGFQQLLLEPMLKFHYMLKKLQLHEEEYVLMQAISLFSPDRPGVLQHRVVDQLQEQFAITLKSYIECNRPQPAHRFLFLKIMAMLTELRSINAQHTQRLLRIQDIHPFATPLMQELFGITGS
# In short: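 Transactivation by exogenous PXR–GAL4 fusion measured as reporter transcript induction after 24 h compound treatment of transfected human HepG2 cells. Read-out via RT-PCR and capillary electrophoresis of labelled fragments, fitted upward relative to DMSO.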
# [18] = target: human Peroxisome Proliferator-activated Receptor alpha (PPARa), PPARA (gene 5465) (UniProt Q07869); assay: ATG_PPARa_TRANS: Attagene TRANS-FACTORIAL HepG2 Assay for human Peroxisome Proliferator-activated Receptor alpha (PPARa) (AID 2283001; active = hit-call score of the fitted dose curve at least 0.9, where 1 is the maximum)
# Chain of human Peroxisome Proliferator-activated Receptor alpha (PPARa), PPARA (gene 5465) (Q07869 whole entry, looked up, the tested form may be a part): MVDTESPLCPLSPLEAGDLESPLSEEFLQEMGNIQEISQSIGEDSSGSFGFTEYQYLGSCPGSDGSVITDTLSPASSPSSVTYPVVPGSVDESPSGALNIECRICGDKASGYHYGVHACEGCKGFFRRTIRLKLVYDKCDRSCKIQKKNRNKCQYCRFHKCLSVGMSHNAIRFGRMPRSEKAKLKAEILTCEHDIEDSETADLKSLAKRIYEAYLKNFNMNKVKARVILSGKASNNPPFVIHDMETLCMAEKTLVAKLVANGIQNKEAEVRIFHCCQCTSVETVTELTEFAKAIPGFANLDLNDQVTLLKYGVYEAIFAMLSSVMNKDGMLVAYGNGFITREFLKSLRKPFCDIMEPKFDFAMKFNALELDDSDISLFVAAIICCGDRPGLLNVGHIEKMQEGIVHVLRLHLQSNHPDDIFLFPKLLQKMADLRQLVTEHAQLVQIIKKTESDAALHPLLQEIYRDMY
# In short: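 Exposure: 24 h, transiently transfected HepG2 cells. Endpoint: GAL4-UAS reporter mRNA, RT-PCR with capillary electrophoresis fluorescence. Baseline: DMSO; increases fitted.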
# [19] = target: human RAR-related Orphan Receptor gamma (RORg), RORC (gene 6097) (UniProt P51449); assay: ATG_RORg_TRANS: Attagene TRANS-FACTORIAL HepG2 Assay for human RAR-related Orphan Receptor gamma (RORg) (AID 2283011; active = hit-call score of the fitted dose curve at least 0.9, where 1 is the maximum)
# Chain of human RAR-related Orphan Receptor gamma (RORg), RORC (gene 6097) (P51449 whole entry, looked up, the tested form may be a part): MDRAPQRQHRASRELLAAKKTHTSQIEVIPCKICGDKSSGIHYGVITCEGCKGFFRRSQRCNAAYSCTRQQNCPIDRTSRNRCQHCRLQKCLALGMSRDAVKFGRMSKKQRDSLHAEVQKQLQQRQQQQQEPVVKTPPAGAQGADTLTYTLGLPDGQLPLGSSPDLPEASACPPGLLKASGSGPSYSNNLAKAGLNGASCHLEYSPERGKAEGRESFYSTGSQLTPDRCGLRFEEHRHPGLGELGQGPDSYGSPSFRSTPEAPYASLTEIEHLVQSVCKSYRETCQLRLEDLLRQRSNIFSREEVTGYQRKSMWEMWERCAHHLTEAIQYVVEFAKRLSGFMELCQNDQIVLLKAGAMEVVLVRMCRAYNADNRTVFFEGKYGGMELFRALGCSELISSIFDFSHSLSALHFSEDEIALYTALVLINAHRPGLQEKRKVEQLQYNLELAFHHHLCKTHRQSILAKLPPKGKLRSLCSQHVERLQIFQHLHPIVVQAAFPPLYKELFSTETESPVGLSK
# In short: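 HepG2 cells transiently transfected with GAL4-UAS reporter units and chimeric RORg-Gal4 construct; after 24 h chemical exposure, reporter mRNA measured by RT-PCR with fluorescent capillary electrophoresis, gain of signal fitted against DMSO.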
smiles,measurement,setting,value
COC(=O)c1ccccc1S(=O)(=O)NC(=O)Nc1nc(OC(F)F)cc(OC(F)F)n1,outcome,[1],inactive
same,outcome,[2],inactive
same,outcome,[3],inactive
same,outcome,[4],inactive
same,outcome,[5],inactive
same,outcome,[6],inactive
same,outcome,[7],inactive
same,outcome,[8],inactive
same,outcome,[9],inactive
same,outcome,[10],inactive
same,outcome,[11],inactive
same,outcome,[12],inactive
same,outcome,[13],inactive
same,outcome,[14],inactive
same,outcome,[15],inactive
COC(=O)c1cccc(C)c1S(=O)(=O)NC(=O)Nc1nc(OCC(F)(F)F)nc(N(C)C)n1,outcome,[1],inactive
same,outcome,[2],inactive
same,outcome,[3],inactive
same,AC50,[4],30.9 µM (active)
same,outcome,[5],inactive
same,outcome,[6],inactive
same,outcome,[7],inactive
same,outcome,[8],inactive
same,outcome,[9],inactive
same,outcome,[10],inactive
same,outcome,[11],inactive
same,outcome,[12],inactive
same,outcome,[16],inactive
same,outcome,[13],inactive
same,outcome,[14],inactive
same,outcome,[17],inactive
same,outcome,[15],inactive
O=C(Nc1ccc([N+](=O)[O-])cc1Cl)c1cc(Cl)ccc1O,outcome,[1],inactive
same,outcome,[2],inactive
same,AC50,[3],1.17 µM (active)
same,AC50,[4],0.544 µM (active)
same,AC50,[5],0.7 µM (active)
same,AC50,[6],0.7 µM (active)
same,outcome,[7],inactive
same,AC50,[8],0.145 µM (active)
same,AC50,[9],0.189 µM (active)
same,AC50,[10],0.148 µM (active)
same,outcome,[11],inactive
same,AC50,[12],20 µM (active)
same,outcome,[16],inactive
same,AC50,[13],0.313 µM (active)
same,outcome,[14],inactive
same,outcome,[17],inactive
same,outcome,[15],inactive
O=C(c1ccccc1)C1CCCCC1,outcome,[1],inactive
same,outcome,[2],inactive
same,outcome,[3],inactive
same,outcome,[4],inactive
same,outcome,[5],inactive
same,outcome,[6],inactive
same,outcome,[7],inactive
same,outcome,[8],inactive
same,outcome,[9],inactive
same,outcome,[10],inactive
same,outcome,[11],inactive
same,outcome,[12],inactive
same,outcome,[16],inactive
same,outcome,[13],inactive
same,AC50,[14],61.5 µM (active)
same,outcome,[14],inactive
same,AC50,[17],29.1 µM (active) and 8.99 µM (active) and 19.7 µM (active)
same,outcome,[17],inactive
same,outcome,[15],inactive
COC(=O)c1c(Cl)nn(C)c1S(=O)(=O)NC(=O)Nc1nc(OC)cc(OC)n1,outcome,[1],inactive
same,outcome,[2],inactive
same,outcome,[3],inactive
same,outcome,[4],inactive
same,outcome,[5],inactive
same,outcome,[6],inactive
same,outcome,[7],inactive
same,outcome,[8],inactive
same,outcome,[9],inactive
same,outcome,[10],inactive
same,outcome,[18],inactive
same,outcome,[11],inactive
same,outcome,[12],inactive
same,outcome,[13],inactive
same,outcome,[14],inactive
same,outcome,[17],inactive
same,outcome,[15],inactive
COC(=O)c1ccc(CNS(C)(=O)=O)cc1S(=O)(=O)NC(=O)Nc1nc(OC)cc(OC)n1,outcome,[1],inactive
same,outcome,[2],inactive
same,outcome,[3],inactive
same,outcome,[4],inactive
same,outcome,[5],inactive
same,outcome,[6],inactive
same,outcome,[7],inactive
same,outcome,[8],inactive
same,outcome,[9],inactive
same,outcome,[10],inactive
same,outcome,[18],inactive
same,outcome,[12],inactive
same,outcome,[16],inactive
same,outcome,[13],inactive
same,outcome,[14],inactive
same,outcome,[17],inactive
same,outcome,[19],inactive
CCCCCCC(C)OC(=O)COc1nc(F)c(Cl)c(N)c1Cl (stereo unspecified),outcome,[1],inactive
same,outcome,[2],inactive
same,outcome,[3],inactive
same,outcome,[4],inactive
same,outcome,[5],inactive
same,outcome,[6],inactive
same,AC50,[7],34.4 µM (active)
same,AC50,[8],37.8 µM (active)
same,AC50,[9],18.3 µM (active)
same,AC50,[10],34.2 µM (active)
same,outcome,[11],inactive
same,AC50,[12],34.9 µM (active)
same,AC50,[13],13.6 µM (active)
same,outcome,[17],inactive
